# Measured values taken from PMC11024108.
# Key:
# [1] = biological target: 14-3-3 protein zeta/delta (UniProt P63101); assay: cross-link between two proteins; cross-linking mass spectrometry
# [2] = biological target: Brain acid soluble protein 1 (UniProt Q91XV3); assay: as above
# P2X purinoceptor 7 = P2X purinoceptor 7 (UniProt Q9Z1M0); assay: as above
# Clathrin heavy chain 1 = Clathrin heavy chain 1 (UniProt Q68FD5); assay: as above
# [3] = biological target: Charged multivesicular body protein 3 (UniProt Q9Y3E7); assay: cross-linking mass spectrometry
# [4] = biological target: Charged multivesicular body protein 2b (UniProt Q9UQN3); assay: cross-link between two proteins; cross-linking mass spectrometry
# Cell adhesion molecule 3 = Cell adhesion molecule 3 (UniProt Q99N28); assay: as above
# [5] = biological target: COMM domain-containing protein 8 (UniProt Q9CZG3); assay: as above
# Calreticulin = Calreticulin (UniProt P27797); assay: as above
# [6] = biological target: Dynein light chain 2, cytoplasmic (UniProt Q9D0M5); assay: as above
# Protein piccolo = Protein piccolo (UniProt Q9QYX7); assay: as above
# Dynactin subunit 2 = Dynactin subunit 2 (UniProt Q99KJ8); assay: as above
# [7] = biological target: ER membrane protein complex subunit 2 (UniProt Q9CRD2); assay: as above
# [8] = biological target: Disintegrin and metalloproteinase domain-containing protein 22 (UniProt Q9R1V6); assay: as above
# [9] = biological target: Disintegrin and metalloproteinase domain-containing protein 23 (UniProt Q9R1V7); assay: as above
# [10] = biological target: Eukaryotic translation initiation factor 2 subunit 3, X-linked (UniProt Q9Z0N1); assay: as above
# Flotillin-2 = Flotillin-2 (UniProt Q60634); assay: as above
# [11] = biological target: Elongation factor 1-alpha 2 (UniProt P62631); assay: as above
# Calnexin = Calnexin (UniProt P27824); assay: as above
# [12] = biological target: Transmembrane emp24 domain-containing protein 10 (UniProt P49755); assay: as above
# Erlin-1 = Erlin-1 (UniProt Q91X78); assay: as above
# [13] = biological target: Eukaryotic translation initiation factor 3 subunit B (UniProt Q8JZQ9); assay: as above
# [14] = biological target: DnaJ homolog subfamily C member 5 (UniProt Q9H3Z4); assay: as above
# ERO1-like protein alpha = ERO1-like protein alpha (UniProt Q96HE7); assay: as above
# [15] = biological target: EH domain-containing protein 1 (UniProt Q9WVK4); assay: as above
# [16] = biological target: Fragile X messenger ribonucleoprotein 1 (UniProt Q06787); assay: as above
# [17] = biological target: Cytoplasmic FMR1-interacting protein 2 (UniProt Q5SQX6); assay: as above
# Flotillin-1 = Flotillin-1 (UniProt O75955); assay: as above
# [18] = biological target: Cytochrome c oxidase assembly factor 3 homolog, mitochondrial (UniProt Q9Y2R0); assay: as above
# [19] = biological target: Dolichyl-diphosphooligosaccharide--protein glycosyltransferase subunit 1 (UniProt P04843); assay: as above
# [20] = biological target: Vesicle-associated membrane protein-associated protein A (UniProt Q9P0L0); assay: as above
# Clathrin light chain B = Clathrin light chain B (UniProt Q6IRU5); assay: as above
# [21] = biological target: Epidermal growth factor receptor substrate 15-like 1 (UniProt Q9UBC2); assay: as above
# [22] = biological target: Cytoplasmic dynein 1 heavy chain 1 (UniProt Q9JHU4); assay: as above
# [23] = biological target: Delta-1-pyrroline-5-carboxylate synthase (UniProt P54886); assay: as above
# Prohibitin-2 = Prohibitin-2 (UniProt Q99623); assay: as above
# [24] = biological target: Scaffold attachment factor B1 (UniProt Q15424); assay: as above
# [25] = biological target: Trifunctional enzyme subunit alpha, mitochondrial (UniProt P40939); assay: as above
# Dynamin-3 = Dynamin-3 (UniProt Q8BZ98); assay: as above
# [26] = biological target: Complement C1q subcomponent subunit C (UniProt Q02105); assay: as above
# Cofilin-1 = Cofilin-1 (UniProt P23528); assay: as above
# [27] = biological target: Dihydrolipoyl dehydrogenase, mitochondrial (UniProt P09622); assay: as above
# [28] = biological target: Malate dehydrogenase, mitochondrial (UniProt P40926); assay: as above
# Cytochrome c = Cytochrome c (UniProt P99999); assay: as above
# [29] = biological target: DnaJ homolog subfamily A member 1 (UniProt P63037); assay: as above
# [30] = biological target: Vesicle-associated membrane protein 1 (UniProt Q62442); assay: as above
# [31] = biological target: Cell cycle control protein 50A (UniProt Q8VEK0); assay: as above
# Dynactin subunit 3 = Dynactin subunit 3 (UniProt Q9Z0Y1); assay: as above
# [32] = biological target: 10 kDa heat shock protein, mitochondrial (UniProt P61604); assay: cross-linking mass spectrometry
# [33] = biological target: Heat shock cognate 71 kDa protein (UniProt P11142); assay: cross-linking mass spectrometry
# [34] = biological target: Heat shock 70 kDa protein 1B (UniProt P0DMV9); assay: cross-link between two proteins; cross-linking mass spectrometry
# Syntaxin-8 = Syntaxin-8 (UniProt Q9UNK0); assay: cross-linking mass spectrometry
# [35] = biological target: Gamma-soluble NSF attachment protein (UniProt Q99747); assay: cross-link between two proteins; cross-linking mass spectrometry
# [36] = biological target: Fructose-bisphosphate aldolase A (UniProt P05064); assay: as above
# [37] = biological target: Gamma-aminobutyric acid receptor subunit beta-1 (UniProt P50571); assay: as above
# Gamma-enolase = Gamma-enolase (UniProt P17183); assay: as above
# [38] = biological target: Gamma-soluble NSF attachment protein (UniProt Q9CWZ7); assay: as above
# Glutamate receptor 2 = Glutamate receptor 2 (UniProt P23819); assay: as above
# [39] = biological target: Glyceraldehyde-3-phosphate dehydrogenase (UniProt P16858); assay: as above
# [40] = biological target: Guanine nucleotide-binding protein G(I)/G(S)/G(O) subunit gamma-5 (UniProt P63218); assay: as above
# [41] = biological target: Guanine nucleotide-binding protein G(I)/G(S)/G(T) subunit beta-1 (UniProt P62874); assay: as above
# [42] = biological target: Guanine nucleotide-binding protein subunit beta-4 (UniProt Q9HAV0); assay: as above
# [43] = biological target: Heat shock cognate 71 kDa protein (UniProt P11142); assay: as above
# [44] = biological target: Heat shock cognate 71 kDa protein (UniProt P63017); assay: as above
# Heat shock cognate 71 kDa protein (UniProt P11142), sequence (P11142 whole entry): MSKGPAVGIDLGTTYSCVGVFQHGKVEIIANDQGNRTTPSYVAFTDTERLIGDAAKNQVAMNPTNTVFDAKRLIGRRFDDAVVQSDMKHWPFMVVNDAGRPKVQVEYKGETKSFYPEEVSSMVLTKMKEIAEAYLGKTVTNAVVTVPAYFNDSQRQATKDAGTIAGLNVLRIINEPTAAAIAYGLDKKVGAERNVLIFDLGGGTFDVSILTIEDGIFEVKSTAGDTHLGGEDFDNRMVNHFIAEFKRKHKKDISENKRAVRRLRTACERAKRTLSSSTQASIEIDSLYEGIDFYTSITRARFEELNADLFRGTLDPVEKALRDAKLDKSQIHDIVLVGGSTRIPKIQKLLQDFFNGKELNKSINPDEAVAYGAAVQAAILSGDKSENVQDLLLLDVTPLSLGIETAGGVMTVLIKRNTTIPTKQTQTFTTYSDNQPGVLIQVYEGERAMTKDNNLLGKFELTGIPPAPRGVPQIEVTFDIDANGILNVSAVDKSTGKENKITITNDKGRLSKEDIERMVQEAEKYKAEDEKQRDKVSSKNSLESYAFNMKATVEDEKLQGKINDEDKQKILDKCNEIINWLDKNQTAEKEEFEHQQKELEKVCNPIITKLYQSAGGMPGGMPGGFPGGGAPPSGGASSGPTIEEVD
# Disintegrin and metalloproteinase domain-containing protein 22, sequence (Q9R1V6 whole entry, the tested form may be a part): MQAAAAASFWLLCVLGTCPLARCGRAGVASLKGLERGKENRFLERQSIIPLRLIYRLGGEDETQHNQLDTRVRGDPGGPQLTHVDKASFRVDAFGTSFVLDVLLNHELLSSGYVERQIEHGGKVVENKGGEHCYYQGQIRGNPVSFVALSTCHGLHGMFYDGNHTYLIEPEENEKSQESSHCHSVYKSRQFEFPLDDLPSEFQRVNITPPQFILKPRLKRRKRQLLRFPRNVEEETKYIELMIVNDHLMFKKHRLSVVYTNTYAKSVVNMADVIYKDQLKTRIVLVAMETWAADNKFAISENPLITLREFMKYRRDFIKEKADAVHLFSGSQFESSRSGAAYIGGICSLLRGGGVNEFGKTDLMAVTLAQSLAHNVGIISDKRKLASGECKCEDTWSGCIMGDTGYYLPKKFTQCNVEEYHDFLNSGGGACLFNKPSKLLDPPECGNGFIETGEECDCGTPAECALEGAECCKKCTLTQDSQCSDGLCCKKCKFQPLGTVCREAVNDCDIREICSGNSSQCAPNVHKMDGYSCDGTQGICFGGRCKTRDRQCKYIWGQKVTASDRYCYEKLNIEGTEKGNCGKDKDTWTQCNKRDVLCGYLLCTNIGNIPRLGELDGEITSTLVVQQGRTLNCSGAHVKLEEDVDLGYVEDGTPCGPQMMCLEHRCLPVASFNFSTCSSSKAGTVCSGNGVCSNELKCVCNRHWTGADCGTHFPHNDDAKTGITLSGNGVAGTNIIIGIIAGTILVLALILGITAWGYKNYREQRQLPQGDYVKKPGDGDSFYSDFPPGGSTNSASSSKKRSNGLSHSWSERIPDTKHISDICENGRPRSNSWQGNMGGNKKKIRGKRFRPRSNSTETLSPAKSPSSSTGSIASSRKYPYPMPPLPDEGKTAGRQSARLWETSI
# Glutamate dehydrogenase 1, mitochondrial, P00367, sequence (P00367 whole entry): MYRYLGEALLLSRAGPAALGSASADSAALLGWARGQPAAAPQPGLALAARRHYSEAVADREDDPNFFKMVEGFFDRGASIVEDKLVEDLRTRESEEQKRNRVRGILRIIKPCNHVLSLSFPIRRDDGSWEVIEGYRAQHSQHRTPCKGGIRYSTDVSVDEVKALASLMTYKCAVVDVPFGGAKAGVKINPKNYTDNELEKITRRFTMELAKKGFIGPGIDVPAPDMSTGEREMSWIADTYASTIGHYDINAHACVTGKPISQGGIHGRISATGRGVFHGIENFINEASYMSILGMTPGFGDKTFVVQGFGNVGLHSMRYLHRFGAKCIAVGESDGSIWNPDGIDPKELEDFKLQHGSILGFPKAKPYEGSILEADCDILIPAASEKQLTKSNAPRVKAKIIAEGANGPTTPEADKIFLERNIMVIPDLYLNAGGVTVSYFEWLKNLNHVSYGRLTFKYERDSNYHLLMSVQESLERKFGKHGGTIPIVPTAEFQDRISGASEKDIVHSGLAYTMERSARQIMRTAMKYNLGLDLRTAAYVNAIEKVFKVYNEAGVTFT
# Peptidyl-prolyl cis-trans isomerase B, P23284, sequence (P23284 whole entry): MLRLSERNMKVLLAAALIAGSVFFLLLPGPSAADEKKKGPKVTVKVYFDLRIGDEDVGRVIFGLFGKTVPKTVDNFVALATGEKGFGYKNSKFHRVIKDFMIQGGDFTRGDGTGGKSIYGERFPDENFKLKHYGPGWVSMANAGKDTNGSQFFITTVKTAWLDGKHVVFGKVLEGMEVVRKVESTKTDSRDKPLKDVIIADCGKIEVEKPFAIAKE
# Dynactin subunit 2, sequence (Q99KJ8 whole entry): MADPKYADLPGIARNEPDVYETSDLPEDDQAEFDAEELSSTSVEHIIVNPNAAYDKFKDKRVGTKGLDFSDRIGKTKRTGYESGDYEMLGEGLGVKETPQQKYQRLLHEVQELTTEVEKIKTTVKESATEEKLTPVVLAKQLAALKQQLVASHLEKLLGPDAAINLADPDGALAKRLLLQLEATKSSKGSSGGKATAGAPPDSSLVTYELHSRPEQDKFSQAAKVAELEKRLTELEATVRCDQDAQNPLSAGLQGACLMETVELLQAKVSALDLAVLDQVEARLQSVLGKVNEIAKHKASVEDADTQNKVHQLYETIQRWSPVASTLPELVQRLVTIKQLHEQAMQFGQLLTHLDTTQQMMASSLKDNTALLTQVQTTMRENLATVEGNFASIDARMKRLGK
# Glyceraldehyde-3-phosphate dehydrogenase, P16858, sequence (P16858 whole entry): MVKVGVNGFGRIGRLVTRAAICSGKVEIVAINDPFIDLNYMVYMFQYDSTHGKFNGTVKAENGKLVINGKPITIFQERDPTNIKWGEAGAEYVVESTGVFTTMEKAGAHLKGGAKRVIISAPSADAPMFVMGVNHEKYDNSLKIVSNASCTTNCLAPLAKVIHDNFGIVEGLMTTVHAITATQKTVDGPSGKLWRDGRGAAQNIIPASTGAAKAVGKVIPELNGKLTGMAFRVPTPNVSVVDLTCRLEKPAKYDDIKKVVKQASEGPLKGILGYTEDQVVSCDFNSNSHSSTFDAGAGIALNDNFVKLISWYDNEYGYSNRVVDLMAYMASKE
# P2X purinoceptor 7, sequence (Q9Z1M0 whole entry): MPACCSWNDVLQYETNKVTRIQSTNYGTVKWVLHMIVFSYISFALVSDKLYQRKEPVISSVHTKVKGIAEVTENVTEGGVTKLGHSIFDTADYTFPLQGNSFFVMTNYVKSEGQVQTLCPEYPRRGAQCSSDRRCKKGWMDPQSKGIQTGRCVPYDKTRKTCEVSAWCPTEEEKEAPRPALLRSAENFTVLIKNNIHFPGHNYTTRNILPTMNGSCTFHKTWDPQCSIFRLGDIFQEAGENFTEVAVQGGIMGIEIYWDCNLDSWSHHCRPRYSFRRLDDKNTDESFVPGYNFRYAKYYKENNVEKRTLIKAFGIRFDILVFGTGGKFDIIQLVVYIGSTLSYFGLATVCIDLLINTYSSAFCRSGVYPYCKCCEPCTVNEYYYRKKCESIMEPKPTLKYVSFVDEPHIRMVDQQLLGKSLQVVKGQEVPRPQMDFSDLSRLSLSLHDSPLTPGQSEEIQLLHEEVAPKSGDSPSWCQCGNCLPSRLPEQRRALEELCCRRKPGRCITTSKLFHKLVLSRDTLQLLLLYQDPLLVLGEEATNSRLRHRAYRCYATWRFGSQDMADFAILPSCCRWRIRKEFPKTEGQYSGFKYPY
# Transmembrane emp24 domain-containing protein 10, sequence (P49755 whole entry, the tested form may be a part): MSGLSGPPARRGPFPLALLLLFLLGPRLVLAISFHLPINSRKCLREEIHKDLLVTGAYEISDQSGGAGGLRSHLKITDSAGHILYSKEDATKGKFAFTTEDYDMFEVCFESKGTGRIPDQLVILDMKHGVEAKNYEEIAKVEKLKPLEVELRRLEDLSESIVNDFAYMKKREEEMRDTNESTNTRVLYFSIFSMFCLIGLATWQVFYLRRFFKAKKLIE
# Brain acid soluble protein 1, sequence (Q91XV3 whole entry): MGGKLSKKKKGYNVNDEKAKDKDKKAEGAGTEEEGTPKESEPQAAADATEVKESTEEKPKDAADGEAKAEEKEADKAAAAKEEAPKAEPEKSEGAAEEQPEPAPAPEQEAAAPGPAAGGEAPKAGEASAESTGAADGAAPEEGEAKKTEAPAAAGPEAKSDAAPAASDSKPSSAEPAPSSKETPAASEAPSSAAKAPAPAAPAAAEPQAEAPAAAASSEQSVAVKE
# Dynein light chain 2, cytoplasmic, sequence (Q9D0M5 whole entry): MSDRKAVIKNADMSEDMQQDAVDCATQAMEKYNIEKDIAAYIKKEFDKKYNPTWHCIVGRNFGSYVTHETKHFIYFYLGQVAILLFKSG
# Fructose-bisphosphate aldolase A, sequence (P05064 whole entry): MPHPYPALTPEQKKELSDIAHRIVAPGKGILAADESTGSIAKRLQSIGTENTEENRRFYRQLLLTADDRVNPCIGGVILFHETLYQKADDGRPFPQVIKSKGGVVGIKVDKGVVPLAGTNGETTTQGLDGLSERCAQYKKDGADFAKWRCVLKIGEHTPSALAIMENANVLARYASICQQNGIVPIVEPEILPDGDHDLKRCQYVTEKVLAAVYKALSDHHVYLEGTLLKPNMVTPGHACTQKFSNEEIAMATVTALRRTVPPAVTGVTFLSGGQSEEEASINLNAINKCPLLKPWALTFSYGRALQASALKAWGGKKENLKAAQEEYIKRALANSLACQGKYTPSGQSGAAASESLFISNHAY
# Cytochrome c, sequence (P99999 whole entry): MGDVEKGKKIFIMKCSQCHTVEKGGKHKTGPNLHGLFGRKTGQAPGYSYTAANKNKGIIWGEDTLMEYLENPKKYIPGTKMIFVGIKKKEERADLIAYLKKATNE
# 14-3-3 protein zeta/delta, sequence (P63101 whole entry, stated change not applied): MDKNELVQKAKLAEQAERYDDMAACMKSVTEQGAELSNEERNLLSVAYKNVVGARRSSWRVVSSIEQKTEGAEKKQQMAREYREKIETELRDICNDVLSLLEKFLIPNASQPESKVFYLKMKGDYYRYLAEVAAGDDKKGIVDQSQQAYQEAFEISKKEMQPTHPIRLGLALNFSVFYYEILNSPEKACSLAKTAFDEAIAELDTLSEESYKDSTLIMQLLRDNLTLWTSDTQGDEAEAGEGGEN
substance,measurement,setting,value
"14-3-3 protein gamma, P61982",listed as a hit,[1],yes
"Glyceraldehyde-3-phosphate dehydrogenase, P16858",listed as a hit,[2],yes
same,listed as a hit,P2X purinoceptor 7,yes
"Clathrin light chain A, O08585",listed as a hit,Clathrin heavy chain 1,yes
"Charged multivesicular body protein 1a, Q9HD42",listed as a hit,[3],yes
same,listed as a hit,[4],yes
"Cell adhesion molecule 2, Q8BLQ9",listed as a hit,Cell adhesion molecule 3,yes
"COMM domain-containing protein 1, Q8K4M5",listed as a hit,[5],yes
"Endoplasmic reticulum chaperone BiP, P11021",listed as a hit,Calreticulin,yes
"Protein bassoon, O88737",listed as a hit,[6],yes
same,listed as a hit,Protein piccolo,yes
"Beta-centractin, Q8R5C5",listed as a hit,Dynactin subunit 2,yes
"ER membrane protein complex subunit 8, O70378",listed as a hit,[7],yes
"Dynactin subunit 1, O08788",listed as a hit,Dynactin subunit 2,yes
"Leucine-rich glioma-inactivated protein 1, Q9JIA1",listed as a hit,[8],yes
same,listed as a hit,[9],yes
"Eukaryotic translation initiation factor 2 subunit 1, Q6ZWX6",listed as a hit,[10],yes
"Flotillin-1, O08917",listed as a hit,Flotillin-2,yes
"Elongation factor 1-alpha 1, P10126",listed as a hit,[11],yes
"Peptidyl-prolyl cis-trans isomerase B, P23284",listed as a hit,Calnexin,yes
same,listed as a hit,[12],yes
"Erlin-2, Q8BFZ9",listed as a hit,Erlin-1,yes
"Eukaryotic translation initiation factor 3 subunit A, P23116",listed as a hit,[13],yes
"DnaJ homolog subfamily A member 1, P31689",listed as a hit,[14],yes
"Thioredoxin domain-containing protein 5, Q8NBS9",listed as a hit,ERO1-like protein alpha,yes
"EH domain-containing protein 3, Q9QXY6",listed as a hit,[15],yes
"RNA-binding protein FXR1, P51114",listed as a hit,[16],yes
"Contactin-2, Q61330",listed as a hit,[8],yes
"Nck-associated protein 1, P28660",listed as a hit,[17],yes
"Syntaxin-7, O15400",listed as a hit,Flotillin-1,yes
"COX assembly mitochondrial protein homolog, Q7Z7K0",listed as a hit,[18],yes
"Membrane-associated progesterone receptor component 2, O15173",listed as a hit,[19],yes
same,listed as a hit,[20],yes
"Clathrin heavy chain 1, Q68FD5",listed as a hit,Clathrin light chain B,yes
"Intersectin-2, Q9NZM3",listed as a hit,[21],yes
"Cytoplasmic dynein 1 light intermediate chain 1, Q8R1Q8",listed as a hit,[22],yes
"60 kDa heat shock protein, mitochondrial, P10809",listed as a hit,[23],yes
same,listed as a hit,Prohibitin-2,yes
same,listed as a hit,[24],yes
same,listed as a hit,[25],yes
"Cytoplasmic dynein 1 light intermediate chain 2, Q6PDL0",listed as a hit,[22],yes
"Dynamin-1, P39053",listed as a hit,Dynamin-3,yes
"Complement C1q subcomponent subunit A, P98086",listed as a hit,[26],yes
"WD repeat-containing protein 1, O75083",listed as a hit,Cofilin-1,yes
"Glutamate dehydrogenase 1, mitochondrial, P00367",listed as a hit,[27],yes
same,listed as a hit,[28],yes
"Holocytochrome c-type synthase, P53701",listed as a hit,Cytochrome c,yes
"DnaJ homolog subfamily C member 5, P60904",listed as a hit,[29],yes
same,listed as a hit,[30],yes
"Phospholipid-transporting ATPase IA, P70704",listed as a hit,[31],yes
"Dynactin subunit 2, Q99KJ8",listed as a hit,Dynactin subunit 3,yes
"Peptidyl-prolyl cis-trans isomerase F, mitochondrial, P30405",listed as a hit,[32],yes
"BAG family molecular chaperone regulator 2, O95816",listed as a hit,[33],yes
same,listed as a hit,[34],yes
"Alpha-soluble NSF attachment protein, P54920",listed as a hit,Syntaxin-8,yes
same,listed as a hit,[35],yes
"Fructose-bisphosphate aldolase C, P05063",listed as a hit,[36],yes
"Gamma-aminobutyric acid receptor subunit gamma-2, P22723",listed as a hit,[37],yes
"Alpha-enolase, P17182",listed as a hit,Gamma-enolase,yes
"Beta-soluble NSF attachment protein, P28663",listed as a hit,[38],yes
"DOMON domain-containing protein FRRS1L, B1AXV0",listed as a hit,Glutamate receptor 2,yes
"Fructose-bisphosphate aldolase A, P05064",listed as a hit,[39],yes
"Guanine nucleotide-binding protein G(I)/G(S)/G(T) subunit beta-2, P62879",listed as a hit,[40],yes
"Guanine nucleotide-binding protein G(I)/G(S)/G(O) subunit gamma-4, P50153",listed as a hit,[41],yes
"Guanine nucleotide-binding protein G(I)/G(S)/G(O) subunit gamma-5, P63218",listed as a hit,[42],yes
"Heat shock protein HSP 90-beta, P08238",listed as a hit,[43],yes
"Heat shock 70 kDa protein 4L, P48722",listed as a hit,[44],yes
